This note sets out measurements from PubChem BioAssay (Tox21).

Several values for one entry are separate records, joined by “and”; a condition that tells them apart may be missing. Equal values may be shown once. Results filed as inconclusive are left out. Activity calls are given as the source filed them. Unless noted, calls follow the shape of the dose curve; as a rule, active = well fitted curve in the direction sought with a large enough effect in the repeat runs; inconclusive = weak or mixed curves; inactive = no such curve, though single readings can be large; an effect the other way counts as inactive or inconclusive.

Assay [1] is described as follows: qHTS assay to identify small molecule antagonists of the glucocorticoid receptor (GR) signaling pathway - cell viability counter screen (AID 720693). Also: nearly all actives have a fitted effect of over 55% in size.
Assay [2] in a line: qHTS assay for identifying genotoxic compounds that show differential cytotoxicity against isogenic chicken DT40 cell lines with known DNA damage response pathways - wild type cell line (AID 743012). Also: nearly all actives have a fitted effect of over 60% in size. Also: potency is read from the fitted curve at half-maximal effect. An outline of the steps: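 First, wild type DT40 cells were plated at 300 per well and equilibrated about 0.5 h at 37 C/5% CO2. Next, compounds in DMSO were added and exposure lasted 40 h. Finally, CellTiter-Glo was added for 30 min at room temperature and luminescence recorded.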

The nature of assay [3]: qHTS assay for identifying genotoxic compounds that show differential cytotoxicity against isogenic chicken DT40 cell lines with known DNA damage response pathways - Rev3 mutant cell line (AID 743014). Also: nearly all actives have a fitted effect of over 55% in size. Also: potency is read from the fitted curve at half-maximal effect. On the technique in general: Quantitative high-throughput screening tests each substance at several concentrations.
Assay [4] is described as follows: qHTS assay to identify small molecule antagonists of the androgen receptor (AR) signaling pathway - cell viability counter screen (AID 743033; also: nearly all actives have a fitted effect of over 45% in size).
The target in assay [5] is Androgen receptor (Homo sapiens) (UniProt P10275). The assay is described as follows: qHTS assay to identify small molecule agonists of the androgen receptor (AR) signaling pathway (AID 743036; active = well fitted activation curve with a large enough effect in the signal ratio in the repeat runs, with a control signal flat, not every such curve was filed as active; the % refers to the signal ratio). An outline of the steps: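 Reporter line: GeneBLAzer AR-UAS-bla-GripTite (HEK293). Steps: plate cells, 4 h rest, add compounds, 16 h at 37C, add LiveBLAzer B/G substrate, 2 h at RT, read fluorescence.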

Assay [6] shares this target. The assay is described as follows: qHTS assay to identify small molecule agonists of the androgen receptor (AR) signaling pathway using the MDA cell line (AID 743040; also: nearly all actives have a fitted effect of over 20% in size). An outline of the steps:
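After a 5 h incubation at 37C and 0% CO2, MDA-kb2 reporter cells were dosed with compounds in DMSO and kept 16 h under the same conditions. Luciferase activity was then read as luminescence with ONE-Glo.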

A short description of assay [7]: qHTS assay to identify small molecule antagonists of the androgen receptor (AR) signaling pathway using the MDA cell line - cell viability counter screen (AID 743041; also: nearly all actives have a fitted effect of over 45% in size). An outline of the steps:
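R1881-driven MDA-kb2 AR-luc cells, 3,000/well, were dosed with library compounds for 16 h; cell health came from CellTiter-Fluor fluorescence in the reporter wells.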

Assay [8] deals with Androgen receptor (Homo sapiens) (UniProt P10275). In words: qHTS assay to identify small molecule antagonists of the androgen receptor (AR) signaling pathway using the MDA cell line (AID 743042; also: nearly all actives have a fitted effect of over 55% in size). In short, it runs like this: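 Antagonist mode: compounds plus R1881 agonist added to MDA-kb2 AR-luc cells, incubated 16 h at 37C. Luciferase reporter luminescence quantified, with multiplexed CellTiter-Fluor readout for cell viability.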

Assay [9] can be described thus: qHTS assay for identifying genotoxic compounds that show differential cytotoxicity against isogenic chicken DT40 cell lines with known DNA damage response pathways - Rad54/Ku70 mutant cell line (AID 743015). Also: nearly all actives have a fitted effect of over 60% in size. Also: potency is read from the fitted curve at half-maximal effect.
The target in assay [10] is Androgen receptor (Homo sapiens) (UniProt P10275). In words: qHTS assay to identify small molecule antagonists of the androgen receptor (AR) signaling pathway (AID 743035; active = well fitted inhibition curve with a large enough effect in the signal ratio in the repeat runs, not every such curve was filed as active; the % refers to the signal ratio). In short, it runs like this:
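Beta-lactamase FRET read (2 h RT incubation with LiveBLAzer B/G) following 16 h of compound plus R1881 treatment of AR-UAS-bla HEK293 cells, which had been pre-incubated 4 h at 37C.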

Androgen receptor (Homo sapiens), sequence (P10275 whole entry, looked up): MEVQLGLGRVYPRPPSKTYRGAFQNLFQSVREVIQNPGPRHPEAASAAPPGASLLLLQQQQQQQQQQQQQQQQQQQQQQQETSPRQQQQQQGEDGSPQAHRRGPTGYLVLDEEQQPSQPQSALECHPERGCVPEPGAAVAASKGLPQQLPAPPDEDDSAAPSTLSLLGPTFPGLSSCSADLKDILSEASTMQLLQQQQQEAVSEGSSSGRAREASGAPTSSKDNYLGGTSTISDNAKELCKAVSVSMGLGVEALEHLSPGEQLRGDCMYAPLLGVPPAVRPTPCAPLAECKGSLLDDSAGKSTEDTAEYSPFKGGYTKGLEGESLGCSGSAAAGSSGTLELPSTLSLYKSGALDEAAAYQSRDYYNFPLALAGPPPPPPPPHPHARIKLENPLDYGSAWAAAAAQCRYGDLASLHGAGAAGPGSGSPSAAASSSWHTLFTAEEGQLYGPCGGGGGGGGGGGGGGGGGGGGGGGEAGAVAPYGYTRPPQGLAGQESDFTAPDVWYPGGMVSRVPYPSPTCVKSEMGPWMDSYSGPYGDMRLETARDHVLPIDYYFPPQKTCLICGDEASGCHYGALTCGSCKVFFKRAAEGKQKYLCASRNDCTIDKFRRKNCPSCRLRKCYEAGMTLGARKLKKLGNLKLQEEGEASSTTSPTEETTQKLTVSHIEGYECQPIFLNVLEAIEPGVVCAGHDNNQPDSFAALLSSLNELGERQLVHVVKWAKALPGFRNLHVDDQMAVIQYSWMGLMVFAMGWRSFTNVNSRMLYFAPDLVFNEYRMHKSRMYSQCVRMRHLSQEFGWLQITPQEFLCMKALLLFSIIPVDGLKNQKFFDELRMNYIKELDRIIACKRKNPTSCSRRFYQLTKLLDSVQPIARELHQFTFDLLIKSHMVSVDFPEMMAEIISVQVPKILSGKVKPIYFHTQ

Turning to `OC1CCCCC1c1ccccc1` (stereo not given), the outcome in [1] and in assay [5] was inactive. The Potency entry in assay [2], in [3], in [4], in assay [6], in assay [7] and in [8] was “inactive” throughout.
On to `CO[C@]12C[C@@H](COC(=O)c3cncc(Br)c3)CN(C)[C@@H]1Cc1cn(C)c3cccc2c13`, for which the result in assay [1], in [10] and in [5] was inactive. In addition, the Potency is 5.96 µM (active) in [2], 10.6 µM (active) in assay [3] and 11.9 µM (active) in assay [9]. The Potency entry in assay [6], in assay [7] and in assay [8] was “inactive” each time.
Regarding `CCCCCCCCCCCCCCCCC`, the outcome in assay [1] was inactive. For the same compound, the Potency entry in assay [2], in assay [3], in assay [4] and in assay [7] was “inactive” in each case.
As for `CCCCC/C=C\CCC=O`, the compound was called inactive in [1] and in [10]. For the same compound, the Potency entry in assay [2], in assay [3], in [4] and in [7] was “inactive” each time.
On to `COc1ccc(CCN(C)CCCC(C#N)(c2cc(OC)c(OC)c(OC)c2)C(C)C)cc1OC` (stereo not given), for which the call in [1] was inactive. Further, the Potency was 16.8 µM (active) in assay [2] and 29.8 µM (active) in [3]. The Potency entry in assay [4] and in [7] was “inactive” in each case.
On to `CC1=CC(C)C(C=O)CC1` (stereo not given), for which the outcome in [1] was inactive. For the same compound, the Potency result in assay [2], in assay [3], in assay [4] and in [7] was “inactive” throughout.
For the compound `CCCCCCCCCCCC`, the call in assay [1] was inactive. The Potency entry in assay [2], in assay [3], in [4] and in assay [7] was “inactive” each time.
With `C[N+](C)(C)CCCCCC[N+](C)(C)C`, the result in assay [1] was inactive. Besides, the Potency result in assay [2], in assay [3], in assay [4] and in assay [7] was “inactive” throughout.
Regarding `CCN1CCC[C@H]1CNC(=O)c1c(O)c(Cl)cc(Cl)c1OC`, the compound was classed as inactive in [1]. Besides, the Potency result in assay [2], in assay [3], in [4] and in assay [7] was “inactive” throughout.
As to `CC(C)OC(=O)c1ccccc1`, the compound was called inactive in assay [1]. Also, the Potency entry in assay [2], in assay [3], in assay [4] and in [7] was “inactive” throughout.
Take `O=c1cc(CO)occ1O`: in assay [1], the compound was called inactive. Further, the Potency entry in [2], in assay [3], in assay [9], in assay [4] and in [7] was “inactive” throughout.
Consider `CCc1nccnc1CC`, for which the compound was classed as inactive in assay [1]. Moreover, the Potency result in [2], in [3], in [9], in assay [4] and in assay [7] was “inactive” throughout.
As for `C[C@](N)(Cc1ccc(O)cc1)C(=O)O`, the outcome in assay [1] was inactive. Besides, the Potency entry in assay [2], in assay [3], in assay [4] and in [7] was “inactive” each time.
As to `Cc1ccc(Cl)cc1Cl`, in assay [1], the compound was called inactive. Moreover, the Potency entry in [2], in assay [3], in assay [4] and in assay [7] was “inactive” throughout.
Turning to `CC(C)(C)c1nnc(NS(=O)(=O)c2ccccc2)s1`, the result in assay [1] was inactive. In addition, the Potency result in [2], in assay [3], in assay [4] and in [7] was “inactive” in each case.
With `CCN(CC)CCNC(=O)c1cc(S(C)(=O)=O)ccc1OC`, in assay [1], the compound was called inactive. The Potency entry in assay [2], in assay [3], in assay [9] and in assay [7] was “inactive” each time.
With `OC(CCN1CCCCC1)(c1ccccc1)C1CC2C=CC1C2` (stereo not given), the result in [1] was inactive. For the same compound, the Potency in [2] was 7.5 µM (active) and 9.44 µM (active); in assay [3], 15 µM (active) and 13.3 µM (active). In [4], the Potency entry was “inactive”.
With `Cn1c(N)c(N=O)c(=O)n(C)c1=O`, the call in [1] was inactive. In addition, the Potency result in [2], in assay [3], in assay [4] and in [7] was “inactive” throughout.
For the compound `Cc1nc2c([nH]1)c(=O)n(C)c(=O)n2Cc1ccco1`, the result in assay [1] was inactive. In addition, the Potency result in [2], in [3], in [4] and in assay [7] was “inactive” each time.
In the case of `CN(C)CCCSc1ccccc1NC(=O)/C=C/c1ccccc1`, in assay [1], the result was inactive. Also, the Potency in assay [2] is 26.6 µM (active); in assay [3] it was 13.3 µM (active). The Potency entry in assay [4] and in [7] was “inactive” in each case.
For `O=S(O)CO`, the compound was classed as inactive in assay [1] and in assay [10]. The Potency result in assay [2], in assay [3], in assay [4], in assay [6], in assay [7] and in assay [8] was “inactive” in each case.
As to `CC(C)(CC(=O)O)C(=O)O`, the outcome in assay [1], in assay [10] and in assay [5] was inactive. In addition, the Potency result in [2], in [3], in [4], in assay [6], in [7] and in [8] was “inactive” each time.
As to `Cn1cc(S(C)=O)c(=O)c2ccc(F)cc21` (stereo not given), in [1], the compound was classed as inactive. For the same compound, the Potency entry in assay [2], in assay [3], in [4] and in [7] was “inactive” throughout.
On to `CCN(Cc1ccncc1)C(=O)C(CO)c1ccccc1` (stereo not given), for which the result in assay [1] was inactive. Further, the Potency result in [2], in assay [3], in assay [4] and in [7] was “inactive” throughout.
In the case of `NC(=O)Nc1ccccc1`, the outcome in assay [1] was inactive. In addition, the Potency result in assay [2], in [3], in [4] and in assay [7] was “inactive” throughout.
With `COC(C)(C)CCCC(C)CC=O` (stereo not given), the compound was called inactive in assay [1]. In addition, the Potency result in [2], in assay [3], in [9], in assay [4] and in [7] was “inactive” each time.
Take `NC(CSCC(=O)O)C(=O)O` (stereo not given): in assay [1], the compound was classed as inactive. The Potency result in [2], in assay [3], in assay [4] and in [7] was “inactive” throughout.
As for `C[C@@H]1CCN(C(=O)[C@H](CCCN=C(N)N)NS(=O)(=O)c2cccc3c2NC[C@H](C)C3)[C@@H](C(=O)O)C1`, the compound was called inactive in assay [1]. Further, the Potency result in [2], in assay [3], in [4] and in [7] was “inactive” in each case.
With `O=C(O)CNC(=O)c1ccc([N+](=O)[O-])cc1`, the result in assay [1] was inactive. The Potency entry in assay [2], in [3], in assay [4] and in assay [7] was “inactive” each time.
As for `CCOC(=O)CCC(C)=O`, in assay [1], the result was inactive. For the same compound, the Potency result in assay [2], in assay [3], in assay [4] and in assay [7] was “inactive” throughout.
Regarding `CCOC(=O)Nc1ccc(NCc2ccc(F)cc2)nc1N`, in assay [1], the compound was called inactive. For the same compound, in assay [2], the Potency is 26.6 µM (active). For the same compound, the Potency result in assay [3], in assay [4] and in [7] was “inactive” each time.
As to `CC/C=C\CC/C=C/CO`, the outcome in [1] was inactive. Besides, the Potency result in assay [2], in assay [3], in [4] and in assay [7] was “inactive” each time.
Regarding `C=COCC1CCC(CO)CC1` (stereo not given), the result in [1] was inactive. For the same compound, the Potency result in assay [2], in assay [3], in assay [4] and in assay [7] was “inactive” throughout.
Turning to `O=C(CCCN1CCN(c2ccccn2)CC1)c1ccc(F)cc1`, the call in assay [1] was inactive. For the same compound, the Potency entry in [4] and in [7] was “inactive” each time.
Turning to `CCOC(=O)c1ccc(C)cc1`, in assay [1], the call was inactive. Besides, the Potency entry in assay [3], in assay [9], in assay [4] and in [7] was “inactive” in each case.
